According to PubChem BioAssay AID2017 (National Center for Advancing Translational Sciences (NCATS), 2009):
Inconclusive results are not listed. Unmarked numbers belong to inactive results. Calls come from the whole dose curve; as a rule, active = well fitted curve in the direction sought with a large enough effect; inconclusive = small, poorly fitted or top-dose-only effect, or another doubt; inactive = no such curve, though single readings can be large or run the other way.

system: 4-diphosphocytidyl-2-C-methyl-D-erythritol kinase IspE (bacterial, species not stated); assay: Confirmatory Assay for Inhibitors of Human Galactokinase (GALK): CDP-Me assay counterscreen; details: ATP depletion, Kinase-Glo luminescence; series mostly up to 115 µM; activity change, negative = inhibition: at the top concentration
Summary of the method: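 Luminescent read-out of ATP remaining (Kinase-Glo Plus) after 1 h at room temperature. Reaction: 0.25 ug/mL CDP-Me kinase, ATP 15 uM, CDP-ME 30 uM, HEPES pH8.0 buffer containing MgCl2, KCl, DTT and BSA.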

Point of comparison: `CCOC(=O)c1c(C)[nH]c2c1-c1ccccc1C(=O)C2=O`, “activity change, negative = inhibition” value -7.25%. Against it:
- CS(=O)(=O)c1ccc2c(c1)sc1nc(=O)c(/C=C3/C=CC(=O)C(O)=C3)c(N)n12 — lower, -7.97%
- CCOC(=O)C1(Cc2cccc(F)c2)CCN(C(=O)COC)CC1 — higher, 2.45%
- C[C@H](NC(=O)C1CCC(CNC(=O)[C@@H]2CCCN2C(=O)OC(C)(C)C)CC1)C(=O)O (stereo partly specified) — higher, 3.35%
- O=C1C(C2=C(O)c3ccccc3C2=O)=Nc2ccccc21 — higher, -6.72%
- CC(C)OC(=O)C(C(=O)C(F)(F)F)c1cc(NS(=O)(=O)c2ccc3ccccc3c2)c2ccccc2c1O (stereo unspecified) — higher, 0.739%
- N#C/C(=C\c1coc2ccc(O)cc2c1=O)C(=O)Nc1nc2ccccc2s1 — lower, -9.89%
- S=c1[nH]nc(Cc2sc(-c3ccccc3)nc2-c2ccccc2)o1 — higher, 1.28%
- O=C(NCCc1ccccc1)c1ccc2c(=O)[nH]c3c(C(=O)NCC4CCCO4)sc(=S)n3c2c1 (stereo unspecified) — lower, -12.4%
- CCS(=O)(=O)C1=NN2C(=N)/C(=C\c3ccc(OS(=O)(=O)c4ccccc4)cc3)C(=O)N=C2S1 — lower, -28.5%
- CC1=NN(c2ccccc2)C(=O)/C1=C/c1c(O)n(-c2ccc(F)c(Cl)c2)[nH]c1=O — higher, -6.6%
